This passage reports composite z-score results from PubChem BioAssay.

The target of the assay is Fibroblast growth factor 2 (Homo sapiens) (UniProt P09038). As to the kind of experiment: basic fibroblast growth factor binding to printed compounds – biochemical, small-molecule microarray, 635/667 nm fluorescence, primary screen (AID 1133). As to conditions: FGF2, fluorescence 635/667, higher = more signal.
Chain of Fibroblast growth factor 2 (Homo sapiens) (P09038 whole entry, looked up): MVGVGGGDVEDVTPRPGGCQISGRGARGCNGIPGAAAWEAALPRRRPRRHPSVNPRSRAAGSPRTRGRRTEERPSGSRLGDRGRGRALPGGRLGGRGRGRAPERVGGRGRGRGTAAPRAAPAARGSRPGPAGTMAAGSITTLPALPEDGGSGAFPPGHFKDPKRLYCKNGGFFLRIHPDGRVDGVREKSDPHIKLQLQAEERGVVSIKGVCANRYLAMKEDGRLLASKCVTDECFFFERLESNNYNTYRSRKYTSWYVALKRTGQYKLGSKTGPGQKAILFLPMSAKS
On to `CCOC(=O)[C@H](Cc1ccccc1)NC(=O)CCC1CC(OC(=O)NCc2cccc3ccccc23)CC2(CCCC(COC(=O)NCCc3ccccc3OC)O2)O1` (stereo not given in full), for which the composite z-score was determined as 0.793.
The value for `O=C1C=C[C@@H](O)[C@@H]2[C@@H]3C(=O)N(c4cccc(Oc5ccccc5)c4)C(=O)[C@@H]3CC[C@@H]12` was -0.196; that for `O=C1C=C[C@@H](O)[C@@H]2[C@@H]3C(=O)N(Cc4ccccc4)C(=O)[C@@H]3CC[C@@H]12` was 0.484; that for `COC(=O)[C@H](C)NC(=O)CCC1CC(OC(=O)NCc2ccc3c(c2)OCO3)CC2(CCCC(COC(=O)NCc3ccccc3)O2)O1` (stereo not given in full) was 0.718.
The value for `COc1ccc(COC(=O)NN=C2C[C@@H](O)[C@@H](O)[C@@H]3[C@@H]4C(=O)N(C(C)(C)C)C(=O)[C@@H]4CC[C@@H]23)cc1` was 0.247.
